GPR151 activ: activators of human GPR151, primary screen, cell-based, PathHunter beta-arrestin, luminescence; activation, % at 11.2 µM; AID 1508602, 2020; PathHunter beta-arrestin GPR151 cells; G-protein coupled receptor 151 (Homo sapiens), Q8TDV0; actives 1% (n = 650,000); in the data active = activation above about 4.9%;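 also: 0% = median of compound wells and 100% = cells with positive control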
Target sequence (Q8TDV0 whole entry, looked up): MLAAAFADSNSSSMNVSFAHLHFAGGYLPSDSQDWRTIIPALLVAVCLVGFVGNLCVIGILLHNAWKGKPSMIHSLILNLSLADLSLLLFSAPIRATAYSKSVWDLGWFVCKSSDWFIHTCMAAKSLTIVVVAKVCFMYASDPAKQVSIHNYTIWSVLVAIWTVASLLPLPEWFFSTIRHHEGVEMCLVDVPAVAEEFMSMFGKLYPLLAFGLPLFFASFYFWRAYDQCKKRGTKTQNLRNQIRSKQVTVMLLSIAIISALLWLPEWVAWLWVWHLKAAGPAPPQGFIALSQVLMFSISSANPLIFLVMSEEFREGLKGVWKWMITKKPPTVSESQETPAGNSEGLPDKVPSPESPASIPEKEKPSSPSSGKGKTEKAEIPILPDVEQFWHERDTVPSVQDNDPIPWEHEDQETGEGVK
TEAD-YAP inh: TEAD-YAP interaction inhibition, primary screen, TEAD-YAP interaction inhibitor project, luminescence, HEK-TIYL cells. TEAD-Gal4/YAP UAS-luciferase luminescence. inhibition, % at 9.12 µM. actives 1.4% (n = 640,000); in the data active = inhibition above about 32%;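 also: 0% = median of test compound wells and 100% = reference inhibitor wells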
MITF inh: MITF inhibitors, primary screen, biochemical, AlphaScreen, human. Microphthalmia-associated transcription factor (Homo sapiens), O75030. AlphaScreen MITF homodimerization, bead proximity signal. inhibition, % at 2.6 µM. actives 0.91% (n = 650,000). AID 1259374, 2018; in the data active = inhibition above about 50%;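 also: 0% = vehicle wells with protein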
FBW7 act: FBW7 E3 ligase activators, primary screen, biochemical, AlphaScreen, human; F-box/WD repeat-containing protein 7 (Homo sapiens), Q969H0; AlphaScreen FBW7–phospho-cyclin E peptide binding, activator screen; normalized activity (activation), % at 26.1 µM; actives 0.13% (n = 650,000); AID 1259310, 2017; in the data active = normalized activity above about 1.9%;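 also: purified mutant Fbw7 with reduced substrate affinity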
MITF inh conf: MITF inhibitors, retest of hits, confirmation, biochemical, AlphaScreen, triplicate; AlphaScreen MITF homodimerization, biotin/His-MITF beads; inhibition, % at 2.6 µM; AID 1259372, 2018; shares compounds with MITF inh; actives 16% (n = 4,700);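 active = inhibition above a cutoff derived from the DMSO control wells, cut at about 28% in these data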;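 also: 0% = MITF dimer wells with DMSO only; inhibitors lower the bead chemiluminescence by keeping MITF from dimerizing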
AS interf DR: AlphaScreen optical interference compounds, dose response, counter-screen, biochemical, HTS. IC50, µM. shares compounds with MITF inh. actives 6% (n = 480). AlphaScreen optical interference counterscreen, cell-free; call rule not given here
AS interf ctr: AlphaScreen optical interference compounds, counter-screen for MITF inhibitor project, biochemical, triplicate. actives 7.6% (n = 4,700). inhibition, % at 2.6 µM. shares compounds with MITF inh. LysRS AlphaScreen counterscreen, signal interference;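 active = inhibition above a cutoff derived from the DMSO control wells, cut at about 30% in these data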
The depositor's hits bear a star. The list is not random: actives were taken first. Their share in the collection is about 3.5%.

Screening Oc1ccc(CN2CCOCC2)c2cccnc12 returned GPR151 activ -0.4, TEAD-YAP inh 67.1*, MITF inh 90.8*, FBW7 act -0.4, MITF inh conf 99.0* and AS interf ctr 99.2*.
`CCCCOc1ccc(OCCOCCN2CCN(CC)CC2)cc1` gave GPR151 activ 0.0, TEAD-YAP inh -2.4, MITF inh 65.3*, FBW7 act -0.4, MITF inh conf 12.2 and AS interf ctr 14.4.
O=[N+]([O-])c1ccccc1CN1CCN(Cc2ccc3c(c2)OCO3)CC1 was read as GPR151 activ -0.4, TEAD-YAP inh -9.8, MITF inh 58.7*, FBW7 act -0.2, MITF inh conf 18.5 and AS interf ctr 36.2*.
Screening CC(C)(c1ccccc1)c1ccc(OCC(O)CN2CCCCC2)cc1 (centres undefined) returned GPR151 activ -0.4, TEAD-YAP inh -2.6, MITF inh 3.5 and FBW7 act -0.1.
For CCN(CC)CCN1CCN(c2ccnc3c(-c4cccs4)cnn23)CC1 the results were GPR151 activ 3.5, TEAD-YAP inh -34.5, MITF inh -3.5 and FBW7 act 0.5.
`c1ccc(Oc2cccc(CN3CCN(Cc4ccco4)CC3)c2)cc1` gave GPR151 activ -1.1, TEAD-YAP inh -3.6, MITF inh 69.2*, FBW7 act -0.1, MITF inh conf 7.4 and AS interf ctr 3.8.
O=Cc1cccc(OCCCn2cnc3ccccc32)c1 was read as GPR151 activ 1.8, TEAD-YAP inh 13.7, MITF inh 65.7*, FBW7 act -0.3, MITF inh conf 26.3 and AS interf ctr 10.2.
For O=C(CCC(=O)OCCc1ccccc1)Nc1ccc(Cl)cc1 the results were GPR151 activ -0.7, TEAD-YAP inh -8.6, MITF inh -1.5 and FBW7 act 0.0.
Screening CCOc1ccccc1OCCN1CCCCC1 returned GPR151 activ -0.4, TEAD-YAP inh -4.9, MITF inh 39.3 and FBW7 act 0.7.
Screening COc1cccc(COCC(O)CN2CC3(C)CC2CC(C)(C)C3)c1 (centres undefined) returned GPR151 activ -0.7, TEAD-YAP inh 2.3, MITF inh 68.4*, FBW7 act 0.2, MITF inh conf 11.2 and AS interf ctr 9.6.
For C[C@@H](O)[C@@H]1NC(=O)[C@H]2CN(C(=O)NCc3ccccc3)CCN2C1=O the results were GPR151 activ -1.0, TEAD-YAP inh -3.0, MITF inh 75.3*, FBW7 act -0.3, MITF inh conf 72.1*, AS interf DR >6.48 and AS interf ctr -14.9.
CCOc1ccccc1/C=C1\N=C(c2ccc(C)cc2)OC1=O was read as GPR151 activ 0.2, TEAD-YAP inh -6.4, MITF inh 12.3 and FBW7 act 0.1.
Screening CC[C@@H]1NC(=O)[C@H]2CN(C(=O)NC3CCCCC3)CCN2C1=O returned GPR151 activ -0.7, TEAD-YAP inh 4.2, MITF inh 83.4*, FBW7 act 0.0, MITF inh conf 71.4*, AS interf DR >6.48 and AS interf ctr -10.4.
For CN(C)CCCNc1ncnc2sccc12 the results were GPR151 activ 0.4, TEAD-YAP inh -6.5, MITF inh 72.9*, FBW7 act -0.4, MITF inh conf 1.9 and AS interf ctr 11.0.
For O=[N+]([O-])c1ccccc1OCCNC1CCCC1 the results were GPR151 activ -1.5, TEAD-YAP inh 1.9, MITF inh 52.0*, FBW7 act 0.2, MITF inh conf -4.3 and AS interf ctr 3.3.
Screening CN1CCC(=C2c3ccccc3Sc3ccccc32)CC1 returned GPR151 activ 2.0, TEAD-YAP inh 6.3, MITF inh -3.5 and FBW7 act 0.0.
COCC(=O)NCCNc1nc2c(c(=O)n(C)c(=O)n2C)n1Cc1cc(C)ccc1C was read as GPR151 activ -0.3, TEAD-YAP inh 6.5, MITF inh 76.7*, FBW7 act 0.0, MITF inh conf 1.0 and AS interf ctr 9.2.
For CCN(CC)CCN(C)Cc1cccc2ccccc12 the results were GPR151 activ -0.8, TEAD-YAP inh 2.9, MITF inh 66.2*, FBW7 act -0.2, MITF inh conf -11.1 and AS interf ctr 2.2.
`CN1C(=O)/C(=C2\SC(N3CCOCC3)=NC2=O)c2ccccc21` gave GPR151 activ -1.7, TEAD-YAP inh -8.4, MITF inh 15.5 and FBW7 act 1.0.
`O=C(O)c1cccc(-c2cc(C(=O)O)ncc2C(=O)O)c1` gave GPR151 activ 2.0, TEAD-YAP inh -1.1, MITF inh 57.2*, FBW7 act -1.2, MITF inh conf 15.6 and AS interf ctr 37.8*.
`COc1cc2cc3c(N)c(C(=O)Nc4ccccc4C)sc3nc2cc1OC` gave GPR151 activ 0.4, TEAD-YAP inh 6.7, MITF inh 9.4 and FBW7 act 0.0.
For C/C(=N\NC(=O)c1ccco1)c1ccccc1 the results were GPR151 activ -2.6, TEAD-YAP inh -49.0, MITF inh 2.0 and FBW7 act 0.1.
`Cc1ccccc1NC(=S)Nc1cccnc1` gave GPR151 activ -0.7, TEAD-YAP inh 1.0, MITF inh 8.8 and FBW7 act 0.1.
COc1cccc(C(=O)Nc2c3c(nn2-c2cccc(Cl)c2)CS(=O)(=O)C3)c1OC was read as GPR151 activ 0.1, TEAD-YAP inh -1.5, MITF inh 4.9 and FBW7 act -0.1.
Screening Cc1ccc(C)c(NC(=O)CC(NCCN)C(=O)O)c1 (centres undefined) returned GPR151 activ -0.4, TEAD-YAP inh 5.5, MITF inh 80.5*, FBW7 act -0.2, MITF inh conf 35.6* and AS interf ctr 58.4*.
Cc1ccc(CNC(=O)CN2CCN(C)CC2)cc1 was read as GPR151 activ 0.2, TEAD-YAP inh 3.5, MITF inh 84.1*, FBW7 act -0.1, MITF inh conf 7.5 and AS interf ctr 9.0.
CCS(=O)(=O)N1CCc2ccc(NS(=O)(=O)Cc3ccccc3F)cc2C1 was read as GPR151 activ 0.3, TEAD-YAP inh 17.3, MITF inh 74.8*, FBW7 act 0.6, MITF inh conf -3.0 and AS interf ctr 4.3.
O=C(/C=C/c1ccc([N+](=O)[O-])cc1)N1CCCc2ccccc21 was read as GPR151 activ 0.6, TEAD-YAP inh -7.3, MITF inh 27.9 and FBW7 act 0.2.

High-throughput results (PubChem)
